The text below walks through data of the supplement of paper PMC11219838.

Each structure is given as a SMILES string. A number with no mark means an inactive call.

The subject of this assay is Meloidogyne hapla J2. Kind of assay: proportion of mobile M. hapla J2 relative to DMSO control (fraction of DMSO control); higher = more viable, less nematicidal, active = 0.7 or less. The note with it: 60 µM; 5 days; temperature: 20 °C. As to the method: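 DODA library (846 commercial 1,3,4- and 1,2,4-oxadiazole compounds plus commercial nematicide controls) screened at a single dose of 60 µM (0.6% DMSO) in 96-well plates, two biological replicates. Read-outs: C. elegans N2 L1 survival/reproduction score at day 6, 20 °C (0: 0-10 worms, 1: 11-20, 2: 21-50, 3: >50, 4: overgrown/starved). C. elegans daf-2 dauer, D. dipsaci and M. hapla J2 mobility at day 5, 20 °C, and P. penetrans mobility at day 5, 20 °C, each relative to DMSO controls. M. hapla egg hatching at day 12, 25 °C, relative to the mean of 8 DMSO wells on the same plate.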
In the case of `Clc1cccc(-c2nc(-c3ccccc3Cl)no2)c1`, the “proportion of mobile M. hapla J2” value is 0.991.

For the compound `CCC(=O)Nc1ccccc1-c1nc(-c2ccccn2)no1`, the “proportion of mobile M. hapla J2” value was 0.865.

Take `O=C(CSc1nnc(-c2ccccc2)o1)c1ccc(Br)cc1`: the “proportion of mobile M. hapla J2” value is 0.966.

Consider `Cc1ccc(-c2nc(-c3cccc(C)c3)no2)cc1`, for which the “proportion of mobile M. hapla J2” value is 0.87.

For the compound `COc1ccc(OCc2nc(-c3ccccc3)no2)cc1`, the “proportion of mobile M. hapla J2” value was 0.891.

On to `COc1ccc(C(=O)CSc2nnc(-c3cccc(Br)c3)o2)cc1`, for which the “proportion of mobile M. hapla J2” value is 1.04.

Regarding `Cc1ccc(-c2nc(-c3ccccc3Cl)no2)cc1`, the “proportion of mobile M. hapla J2” value was 0.998.

Regarding `CC(C)C(=O)Nc1ccccc1-c1nc(-c2cccnc2)no1`, the “proportion of mobile M. hapla J2” value was 0.935.

As to `O=C(CSc1nnc(-c2ccc(Br)cc2)o1)NC1CCCC1`, the “proportion of mobile M. hapla J2” value was 0.944.

Take `COc1ccccc1-c1nc(-c2cccc(Br)c2)no1`: the “proportion of mobile M. hapla J2” value was 1.04.

For `Cc1ccc(-c2noc(-c3ccccc3C(=O)N3CCC(C)CC3)n2)cc1`, the “proportion of mobile M. hapla J2” value was 0.999.

Consider `Cc1ccc(-c2nnc(SCC(=O)NCCc3ccccc3)o2)cc1`, for which the “proportion of mobile M. hapla J2” value is 1.01.

For `Brc1cccc(-c2nc(-c3ccncc3)no2)c1`, the “proportion of mobile M. hapla J2” value was 0.991.

For the compound `COc1ccccc1CC(=O)Nc1ccc(-c2noc(-c3ccccc3C)n2)cc1`, the “proportion of mobile M. hapla J2” value was 0.743.

With `O=C(c1ccccc1-c1nc(-c2ccccc2Cl)no1)N1CCCCC1`, the “proportion of mobile M. hapla J2” value was 0.932.

For `CC1CC(C)CN(C(=O)CSc2nnc(-c3ccccc3)o2)C1` (stereo not given), the “proportion of mobile M. hapla J2” value was 1.02.

As for `Cc1ccc(C)c(OCc2nc(-c3ccccc3Cl)no2)c1`, the “proportion of mobile M. hapla J2” value is 0.854.

Take `Cc1ccccc1CSc1nnc(-c2ccco2)o1`: the “proportion of mobile M. hapla J2” value is 0.547 (active).

Take `CCOc1ccccc1-c1nc(-c2ccc(NC(=O)c3ccncc3)cc2)no1`: the “proportion of mobile M. hapla J2” value is 0.977.

Regarding `COc1cccc(-c2nnc(SCc3ccccc3)o2)c1`, the “proportion of mobile M. hapla J2” value is 0.985.

As to `Cn1c(SCc2cccc(F)c2)nnc1-c1ccco1`, the “proportion of mobile M. hapla J2” value is 0.929.

Turning to `COc1ccc(-c2noc(-c3cccc(C)c3)n2)cc1`, the “proportion of mobile M. hapla J2” value is 1.08.

Consider `Cc1ccc(-c2noc(CSc3nc4ccccc4[nH]3)n2)cc1`, for which the “proportion of mobile M. hapla J2” value is 1.05.

With `COc1ccc(-c2noc(-c3cccc(F)c3)n2)cc1`, the “proportion of mobile M. hapla J2” value was 1.

For the compound `Cc1ccc(CSc2nnc(-c3ccco3)o2)c(C)c1`, the “proportion of mobile M. hapla J2” value is 0.687 (active).

Turning to `COc1ccccc1NC(=O)c1ccccc1-c1nc(-c2ccc(Cl)cc2)no1`, the “proportion of mobile M. hapla J2” value is 0.78.

On to `Cc1ccc(-c2nnc(SCC(=O)Nc3ccc(Br)c(C)c3C)o2)cc1`, for which the “proportion of mobile M. hapla J2” value was 1.03.

Take `Cc1ccc(-c2nc(-c3ccccc3)no2)cc1`: the “proportion of mobile M. hapla J2” value was 1.04.

For the compound `Cc1cc(Cl)ccc1NC(=O)CSc1nnc(-c2ccncc2)o1`, the “proportion of mobile M. hapla J2” value was 0.974.

With `Clc1cc(Cl)c(OCc2nc(-c3ccncc3)no2)cc1Cl`, the “proportion of mobile M. hapla J2” value was 0.713.

Take `CCOc1nc(-c2ccccc2)ccc1-c1noc(CC)n1`: the “proportion of mobile M. hapla J2” value was 0.998.

For the compound `Ic1cccc(-c2nc(-c3cccnc3)no2)c1`, the “proportion of mobile M. hapla J2” value is 1.04.

In the case of `Clc1ccccc1-c1noc(COc2ccc(Br)cc2)n1`, the “proportion of mobile M. hapla J2” value is 1.05.

On to `Cc1ccccc1-c1nnc(SCc2ccc(F)cc2)o1`, for which the “proportion of mobile M. hapla J2” value was 0.939.

Turning to `Brc1ccc(-c2nc(-c3ccc4c(c3)OCO4)no2)cc1`, the “proportion of mobile M. hapla J2” value was 1.03.

With `Clc1cc(Br)ccc1OCc1nc(-c2ccccc2)no1`, the “proportion of mobile M. hapla J2” value was 0.818.

Take `CC(C)(C)c1ccc(-c2nnc(SCC(=O)c3ccc(F)cc3)o2)cc1`: the “proportion of mobile M. hapla J2” value is 0.825.

As to `COc1ccc(-c2nc(C3CCCCC3)no2)cc1`, the “proportion of mobile M. hapla J2” value is 0.896.

For the compound `Fc1ccc(-c2noc(-c3ccc(Br)cc3)n2)cc1`, the “proportion of mobile M. hapla J2” value is 1.04.

For the compound `Cc1cc(OCc2nc(-c3ccccn3)no2)c(C)cc1Br`, the “proportion of mobile M. hapla J2” value is 0.711.
